The values that follow come from paper PMC9911399, “Two distinct binding modes provide the RNA-binding protein RbFox with extraordinary sequence specificity”.

Positions count from the first letter of the chain named. Whole data set: some 16,000 sequences, median “ka relative to ugcaugu” near 0.096, cut for the highest 2% near 0.35. Shown is part of a subset that was picked to be rich in the highest values.

T1: RBFOX1 RRM RbFoxmut (Fox-RRM*) (Homo sapiens, UniProt Q9NWB1 109-208, R118D;E147R;N151S;E152T)
T1 sequence: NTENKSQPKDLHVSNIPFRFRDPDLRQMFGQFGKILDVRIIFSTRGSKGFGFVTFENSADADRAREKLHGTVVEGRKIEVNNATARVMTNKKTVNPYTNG

B1: AACUUAC (DNA:RNA)
RNA: GGGAGACCGGAAUUCAGAUUGUCCAACUUACUUAAAUCCCGUCGUAGCCACCA
DNA 1: CAATCTGAATTCCGGTCTCCC
DNA 2: TGGTGGCTACGACGGGATT
B2: CGCAUGA (DNA:RNA)
RNA: B1 RNA with A25C, A26G, U28A, A30G, C31A
DNA 1: CAATCTGAATTCCGGTCTCCC
DNA 2: TGGTGGCTACGACGGGATT
B3: GUAUGAC (DNA:RNA)
RNA: B1 RNA with A25G, A26U, C27A, U29G
DNA 1: CAATCTGAATTCCGGTCTCCC
DNA 2: TGGTGGCTACGACGGGATT
B4: GUCAUGA (DNA:RNA)
RNA: B1 RNA with A25G, A26U, U28A, A30G, C31A
DNA 1: CAATCTGAATTCCGGTCTCCC
DNA 2: TGGTGGCTACGACGGGATT
B5: GCAUUGA (DNA:RNA)
RNA: B1 RNA with A25G, A26C, C27A, A30G, C31A
DNA 1: CAATCTGAATTCCGGTCTCCC
DNA 2: TGGTGGCTACGACGGGATT
B6: GCAUGAC (DNA:RNA)
RNA: B1 RNA with A25G, A26C, C27A, U29G
DNA 1: CAATCTGAATTCCGGTCTCCC
DNA 2: TGGTGGCTACGACGGGATT
B7: AUGAGAG (DNA:RNA)
RNA: B1 RNA with A26U, C27G, U28A, U29G, C31G
DNA 1: CAATCTGAATTCCGGTCTCCC
DNA 2: TGGTGGCTACGACGGGATT
B8: GGCAUGA (DNA:RNA)
RNA: B1 RNA with A25G, A26G, U28A, A30G, C31A
DNA 1: CAATCTGAATTCCGGTCTCCC
DNA 2: TGGTGGCTACGACGGGATT
B9: GCAUGAG (DNA:RNA)
RNA: B1 RNA with A25G, A26C, C27A, U29G, C31G
DNA 1: CAATCTGAATTCCGGTCTCCC
DNA 2: TGGTGGCTACGACGGGATT
B10: GGAUGAC (DNA:RNA)
RNA: B1 RNA with A25G, A26G, C27A, U29G
DNA 1: CAATCTGAATTCCGGTCTCCC
DNA 2: TGGTGGCTACGACGGGATT
B11: GCCAUGA (DNA:RNA)
RNA: B1 RNA with A25G, A26C, U28A, A30G, C31A
DNA 1: CAATCTGAATTCCGGTCTCCC
DNA 2: TGGTGGCTACGACGGGATT
B12: GCAGGAG (DNA:RNA)
RNA: B1 RNA with A25G, A26C, C27A, U28G, U29G, C31G
DNA 1: CAATCTGAATTCCGGTCTCCC
DNA 2: TGGTGGCTACGACGGGATT
B13: GGCAUAA (DNA:RNA)
RNA: B1 RNA with A25G, A26G, U28A, C31A
DNA 1: CAATCTGAATTCCGGTCTCCC
DNA 2: TGGTGGCTACGACGGGATT
B14: UAACUCA (DNA:RNA)
RNA: B1 RNA with A25U, C27A, U28C, A30C, C31A
DNA 1: CAATCTGAATTCCGGTCTCCC
DNA 2: TGGTGGCTACGACGGGATT
B15: CCUCUGC (DNA:RNA)
RNA: B1 RNA with A25C, A26C, C27U, U28C, A30G
DNA 1: CAATCTGAATTCCGGTCTCCC
DNA 2: TGGTGGCTACGACGGGATT
B16: GACAUAA (DNA:RNA)
RNA: B1 RNA with A25G, U28A, C31A
DNA 1: CAATCTGAATTCCGGTCTCCC
DNA 2: TGGTGGCTACGACGGGATT
B17: GCAUAAU (DNA:RNA)
RNA: B1 RNA with A25G, A26C, C27A, U29A, C31U
DNA 1: CAATCTGAATTCCGGTCTCCC
DNA 2: TGGTGGCTACGACGGGATT
B18: GCAUUUU (DNA:RNA)
RNA: B1 RNA with A25G, A26C, C27A, A30U, C31U
DNA 1: CAATCTGAATTCCGGTCTCCC
DNA 2: TGGTGGCTACGACGGGATT
B19: GCAUAGA (DNA:RNA)
RNA: B1 RNA with A25G, A26C, C27A, U29A, A30G, C31A
DNA 1: CAATCTGAATTCCGGTCTCCC
DNA 2: TGGTGGCTACGACGGGATT
B20: GCAUAAA (DNA:RNA)
RNA: B1 RNA with A25G, A26C, C27A, U29A, C31A
DNA 1: CAATCTGAATTCCGGTCTCCC
DNA 2: TGGTGGCTACGACGGGATT
B21: GCAUGAA (DNA:RNA)
RNA: B1 RNA with A25G, A26C, C27A, U29G, C31A
DNA 1: CAATCTGAATTCCGGTCTCCC
DNA 2: TGGTGGCTACGACGGGATT
B22: GCAUGAU (DNA:RNA)
RNA: B1 RNA with A25G, A26C, C27A, U29G, C31U
DNA 1: CAATCTGAATTCCGGTCTCCC
DNA 2: TGGTGGCTACGACGGGATT
B23: CGCCCUU (DNA:RNA)
RNA: B1 RNA with A25C, A26G, U28C, U29C, A30U, C31U
DNA 1: CAATCTGAATTCCGGTCTCCC
DNA 2: TGGTGGCTACGACGGGATT
B24: UCGUUAU (DNA:RNA)
RNA: B1 RNA with A25U, A26C, C27G, C31U
DNA 1: CAATCTGAATTCCGGTCTCCC
DNA 2: TGGTGGCTACGACGGGATT
B25: UGUAGGC (DNA:RNA)
RNA: B1 RNA with A25U, A26G, C27U, U28A, U29G, A30G
DNA 1: CAATCTGAATTCCGGTCTCCC
DNA 2: TGGTGGCTACGACGGGATT
B26: UGUCGUA (DNA:RNA)
RNA: GGGAGACCGGAAUUCAGAUUGUCCUGUCGUAUUAAAUCCCGUCGUAGCCACCA
DNA 1: CAATCTGAATTCCGGTCTCCC
DNA 2: TGGTGGCTACGACGGGATT
B27: UGUGUGG (DNA:RNA)
RNA: B26 RNA with C28G, G29U, U30G, A31G
DNA 1: CAATCTGAATTCCGGTCTCCC
DNA 2: TGGTGGCTACGACGGGATT
B28: UGUUAAA (DNA:RNA)
RNA: B26 RNA with C28U, G29A, U30A
DNA 1: CAATCTGAATTCCGGTCTCCC
DNA 2: TGGTGGCTACGACGGGATT
B29: UGUAGGG (DNA:RNA)
RNA: B26 RNA with C28A, U30G, A31G
DNA 1: CAATCTGAATTCCGGTCTCCC
DNA 2: TGGTGGCTACGACGGGATT
B30: UGUAAUG (DNA:RNA)
RNA: B26 RNA with C28A, G29A, A31G
DNA 1: CAATCTGAATTCCGGTCTCCC
DNA 2: TGGTGGCTACGACGGGATT
B31: UGUAUUC (DNA:RNA)
RNA: B26 RNA with C28A, G29U, A31C
DNA 1: CAATCTGAATTCCGGTCTCCC
DNA 2: TGGTGGCTACGACGGGATT
B32: CGUAAUG (DNA:RNA)
RNA: B26 RNA with U25C, C28A, G29A, A31G
DNA 1: CAATCTGAATTCCGGTCTCCC
DNA 2: TGGTGGCTACGACGGGATT
B33: UGUAUGC (DNA:RNA)
RNA: B26 RNA with C28A, G29U, U30G, A31C
DNA 1: CAATCTGAATTCCGGTCTCCC
DNA 2: TGGTGGCTACGACGGGATT
B34: UGUAUGA (DNA:RNA)
RNA: B26 RNA with C28A, G29U, U30G
DNA 1: CAATCTGAATTCCGGTCTCCC
DNA 2: TGGTGGCTACGACGGGATT
B35: UGUAAUC (DNA:RNA)
RNA: B26 RNA with C28A, G29A, A31C
DNA 1: CAATCTGAATTCCGGTCTCCC
DNA 2: TGGTGGCTACGACGGGATT
B36: UGUAUGG (DNA:RNA)
RNA: B26 RNA with C28A, G29U, U30G, A31G
DNA 1: CAATCTGAATTCCGGTCTCCC
DNA 2: TGGTGGCTACGACGGGATT

The target of the assay is T1, RBFOX1 RRM RbFoxmut (Fox-RRM*). In words: EMSA; HiTS-Eq, 1 nM pool, 10 min; buffer printed only for the single-RNA assays: 10 mM Tris pH 7.5, 150 mM NaCl, 3.4 mM EDTA, 0.001% NP-40, 30 C. The following applies: tags: His6 N-terminal (pET28a); label: 5' 32P. In a few lines: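 Purified wild-type or mutant RbFox RRM at increasing concentrations was equilibrated with 1 nM of 5′-radiolabelled RNA carrying 7 randomized nucleotides for 10 min in 50 µL. Unbound RNA was separated by 8% native PAGE and sequenced. Relative association constants came from read-count changes of each RNA species compared with the control reaction, normalised to the cognate motif.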
In general terms: Mobility shift assays separate free from complexed probe on a gel.
Consider B1, for which the binding signal was 0.0902 KA relative to UGCAUGU.
Consider B2, for which the binding signal is 0.871 KA relative to UGCAUGU.
With B3, the binding signal is 0.219 KA relative to UGCAUGU.
Then B4, with 0.2 KA relative to UGCAUGU; and B5, with 0.178 KA relative to UGCAUGU; and B6, with 0.603 KA relative to UGCAUGU.
Next, B7: 0.16 KA relative to UGCAUGU; B8: 0.624 KA relative to UGCAUGU.
For B9, the binding signal is 0.771 KA relative to UGCAUGU.
Then B10, with 0.124 KA relative to UGCAUGU.
Then B11, with 0.134 KA relative to UGCAUGU; and B12, with 0.0994 KA relative to UGCAUGU; and B13, with 0.117 KA relative to UGCAUGU.
In the case of B14, the binding signal is 0.1 KA relative to UGCAUGU.
Next, B15: 0.0985 KA relative to UGCAUGU; B16: 0.115 KA relative to UGCAUGU.
With B17, the binding signal was 0.115 KA relative to UGCAUGU.
In the case of B18, the binding signal is 0.113 KA relative to UGCAUGU.
Take B19: the binding signal was 0.132 KA relative to UGCAUGU.
As to B20, the binding signal was 0.144 KA relative to UGCAUGU.
Next, B21: 0.798 KA relative to UGCAUGU; B22: 0.551 KA relative to UGCAUGU.
Turning to B23, the binding signal was 0.0724 KA relative to UGCAUGU.
Next, B24: 0.11 KA relative to UGCAUGU; B25: 0.115 KA relative to UGCAUGU.
Then B26, with 0.13 KA relative to UGCAUGU; and B27, with 0.173 KA relative to UGCAUGU.
Then B28, with 0.11 KA relative to UGCAUGU; and B29, with 0.0751 KA relative to UGCAUGU; and B30, with 0.381 KA relative to UGCAUGU.
In the case of B31, the binding signal is 0.207 KA relative to UGCAUGU.
B32: the binding signal is 0.157 KA relative to UGCAUGU.
Turning to B33, the binding signal was 0.684 KA relative to UGCAUGU.
Next, B34: 0.44 KA relative to UGCAUGU.
As to B35, the binding signal was 0.157 KA relative to UGCAUGU.
Next, B36: 0.394 KA relative to UGCAUGU.
